# Compounds without any hit were thinned out: in the full panel of roughly 83,000, 20% have a hit.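 Compound tested at a single concentration for 48 hours in 96-well plates; a percent growth value below 10 was scored as active.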 Unmarked numbers belong to inactive results. Active and inactive are the calls of the source.
# Tested on: HL-60(TB) leukemia
# Test: NCI-60 one-dose screen, 48 h (100 = growth as untreated, 0 = no growth, -100 = all killed)
# Settings: 10 µM unless noted
row,Structure (SMILES),growth
1,O=C1CSC(c2ccccc2O)N1c1nnc(Cn2ccnc2)o1 (centres undefined),24.9%
2,CC(/C=C/C=C(\C)[C@H](O)[C@H](C)C(=O)O[C@H]1C[C@H](C)C=C2C=C[C@@]3(C)O[C@@H](O)CC(=O)[C@]3(C)[C@H]21)=C\C=C\C(=O)O,34%
3,C=C(c1ccc(OC)c(/C=C/C(=O)c2cc(OC)c(OC)c(OC)c2)c1)c1cc(OC)c(OC)c(OC)c1,12.8%
4,CCCCCCCCCCCCCC[N+](C)(C)CCCCCCCCCCCCCC,46.6%
5,Cc1cc(SCc2ccccc2)nc(N)n1,119%
6,COc1cc(Cc2cc(-c3ccccc3)n[nH]c2=O)cc(OC)c1OC,53.4%
7,S=C1N(c2ccccc2)CN(C2CCCCC2)CN1c1ccccc1,96.1%
8,COc1cc(C(=O)c2c(-c3ccccc3)oc3c(OC)cccc23)cc(OC)c1OC,-6.56% (active)
9,Clc1ccc(Nc2scc3[n+]2CCC3)cc1,98.3%
10,C#C[C@@]1(O)[C@@H](CO)O[C@@H](n2cc(Br)c3c(Cl)ccnc32)[C@@H]1O,-46.5% (active)
11,[2H]c1nc(Nc2ncc(F)c(-c3cc(F)c4nc(C)n(C(C)C)c4c3)n2)c([2H])c([2H])c1CN1CCN(CC)CC1,24.6%
12,O=C(CO[N+](=O)[O-])Nc1ccc(C(=O)/C=C/c2ccc3c(c2)OCO3)cc1,73.7%
13,COc1ccc(-c2oc(=O)ccc2-c2cc(OC)c(OC)c(OC)c2)cc1O,-58.9% (active)
14,COc1cc(N2CCC(N(C)C)CC2)ccc1Nc1ncc(Cl)c(Nc2ccccc2P(C)(C)=O)n1,10%
